Bioassay records as filed in PubChem.
Tgondii IFNg – inhibitors of Toxoplasma gondii growth with IFN-gamma | Toxoplasma gondii growth in IFN-gamma-treated host cells; stronger effect = lower value | 69,000 tested, 3.8% active | activity change, negative = inhibition, % (concentration not given with the values); in the data active = activity change below about -70%, passing the limit was not always enough;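 also: host cells are HeLa cells infected with Toxoplasma gondii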
Active calls of the source: *; i = inactive; ! = a repeat was not active. The full list was thinned out, with hits kept by preference.

SMILES	Tgondii IFNg
Cc1cccc(S(=O)(=O)N2C[C@@H]3C[C@@H](c4nnc(C)o4)O[C@@H]3C2)c1	-1.6
Cc1cc2c(cc3c(=O)n(CCC#N)nc(C)n32)s1	-90.5*
O=C(c1ccc(-n2ccnc2)cc1)N1CC(c2ccccn2)C1	75.3
Cc1ccc(Cl)cc1NC(=O)c1nnn(Cc2nc(-c3ccccc3)oc2C)c1C	-45.4
O=C(Nc1ccc(Cl)cc1)Nc1ccccc1Sc1c(Cl)cncc1Cl	-97.0*
O=C(NCc1cccnc1)C1CC2CN(Cc3cccc(Cl)c3)CC1O2 (centres undefined)	-55.6
CC(=O)NCCc1csc(-c2cccc(F)c2)n1	102.1
COCC(=O)Nc1ccc(-c2nc(Cn3nc(C)c(C)c3C)c(C)o2)cc1	59.6
Cc1nc(CN2CCC3(CC2)C(c2ccccc2)CC(=O)N3C)cs1 (centres undefined)	-38.5
CC1CCN(S(=O)(=O)c2ccc3c(ccc(=O)n3CC(=O)NC3CC3)c2)CC1	-5.3
COc1ccc(-c2nc(Nc3ccc(F)cc3)c3ccccc3n2)cc1	-28.4
COc1ccc(S(=O)(=O)Nc2ccc3c(c2)C(=O)N([C@@H](C)CO)C[C@@H](C)[C@H](CN(C)Cc2ccc(C(F)(F)F)cc2)OCCCC[C@H](C)O3)cc1	-90.3*
Cc1ccc(SC(=O)c2cc(C)n(-c3c(Cl)cc(Cl)cc3Cl)n2)cc1	-100.0*
Cc1cccc(-c2ccc([C@H]3[C@H]4CN(S(=O)(=O)c5ccccc5F)CCCCN4[C@H]3CO)cc2)c1	-40.0
C[C@@H]1CN([C@H](C)CO)C(=O)c2c(c3ccccc3n2C)-c2ccccc2CO[C@H]1CN(C)Cc1cccc(C(F)(F)F)c1	-74.4*
CCOc1ccc(-n2cnnc2)cc1-n1cccc1	-74.4*
Cc1noc(C)c1C(=O)NC(C)CC1=CCCN(CCCF)C1 (centres undefined)	-1.3
O=C(C1CCCCC1)N1CCC(c2cc(=O)[nH]c(-c3ccccn3)n2)C1 (centres undefined)	-7.3
C=CCN1CCN(C(=O)C2=NNC(=O)CC2)CC(Cc2ccccc2-c2cccnc2)C1=O (centres undefined)	-9.5
CCc1noc(-c2cc(=O)n(CC(=O)NCc3ccccc3OC)c3ccccc23)n1	13.7
Cc1cccc(-c2ccc(C3[C@@H]4CN(C(=O)c5ccncc5)C[C@H]3N4)cc2)c1 (some centres undefined)	-7.2
CNC(=O)N1CCC2(COCc3c(C)nc(-c4ccccc4)nc32)C1 (centres undefined)	-5.2
COc1ccc(-c2noc(-c3c(O)c4ccccc4[nH]c3=O)n2)cc1	8.9
CSc1ccc(C2c3[nH]c4ccccc4c3CCN2C(=O)c2cccc(N(C)C)c2)cc1 (centres undefined)	40.0
S=C(N/N=C1\CCCc2c1[nH]c1ccc(Br)cc21)Nc1ccccc1	-81.5*
SMILES	Tgondii IFNg
COc1cccc(-n2c(=O)c(C(=O)NCc3cccc(C)c3)c(O)c3cccnc32)c1	-40.5
Oc1ccc(CN2CCOc3c(O)cc(-c4cccc(Cl)c4)cc3C2)cc1	2.9
O=S(=O)(c1ccc(F)cc1)N1C[C@@H]2[C@H](c3ccccc31)[C@@H](CO)N2Cc1ccccc1Cl	-2.9
O=C1c2cc(Cl)ccc2-c2ccc(Cl)cc21	-9.3
Cc1ccc(SCCC(=O)c2ccc(Cl)cc2)cc1	-10.2
Cc1cc(NC(=O)C2CCCC2)n(-c2ncnc3c2cnn3-c2cccc(Cl)c2)n1	-19.3
N#Cc1cccc(-c2ccc(C3[C@@H]4CN(C(=O)Cc5ccncc5)C[C@H]3N4)cc2)c1 (some centres undefined)	13.7
Cc1ccc(C(=O)N2C[C@@H]3COC[C@@]3(CN3CCOCC3)C2)s1	1.5
CCOC(=O)c1[nH]ncc1-c1ccc(Cl)cc1Cl	-94.5*
COc1cccc2cc(C(=O)Nc3cnn(Cc4cccc(F)c4)c3)c(C)nc12	1.7
Cc1cc(C)cc(CCC(=O)N2C[C@H]3CC=CC[C@H]3C2)c1	-14.6
C[C@@H]1CN([C@@H](C)CO)S(=O)(=O)c2ccc(C#CC3(O)CCCC3)cc2O[C@@H]1CN(C)C(=O)Nc1cccc(F)c1	-103.5*
CN1C(=O)CCc2cc(NC(=O)c3ccccc3F)ccc21	196.8
Cc1cccc(C(=O)N2CCc3c([nH]c4ccccc34)C2c2cccc(C)c2)c1 (centres undefined)	i
Cc1ccc(C2=NC3(CCN(CC(=O)Nc4ccccc4F)CC3)NC2=O)cc1C	33.5
Cc1cccc(CN2CCC(CNc3nc(-c4ccc(Cl)cc4)nc4ccccc34)CC2)c1	-59.5
CCC(=O)OCC(=O)[C@@]1(OC(=O)CC)[C@@H](C)C[C@H]2[C@@H]3CCC4=CC(=O)C=C[C@]4(C)[C@@]3(F)[C@@H](O)C[C@@]21C	-0.6
C/C=C/c1ccc(C2[C@H]3CNC[C@@H]2N3C(=O)NCCC)cc1 (some centres undefined)	8.1
O=C1CCC2C(CCN2C(=O)c2cccs2)N1CCN1CCCC1 (centres undefined)	-18.9
c1ccc2c(c1)CC1(CCCCC1)n1nnnc1-2	27.8
Nc1c2ccccc2nc2ccccc12	-72.5*!
C[C@H](CO)N1C[C@H](C)[C@@H](CN(C)C(=O)Nc2ccc(C(F)(F)F)cc2)OCCCC[C@H](C)Oc2ccc(NS(=O)(=O)c3cn(C)cn3)cc2C1=O	143.5
Cc1ccc(-c2coc(-c3ccc(NC(=O)Nc4ccccc4)cc3)n2)cc1	16.2
COc1ncccc1-c1[nH]cnc1-c1ccccc1	-15.3
COc1ccc(C)cc1NC(=O)CN1C(=O)CCc2cc(Br)ccc21	138.0
SMILES	Tgondii IFNg
Cc1ccc(C)c(S(=O)(=O)Nc2ccc3c(c2)CCC(=O)N3CC(C)C)c1	-51.7
Clc1ccc(SCc2csc(-c3ccno3)n2)cc1	-23.1
COc1ccc2c3c(n(C)c2c1)[C@@H](CO)N(C(=O)Nc1ccc(F)cc1)CC31CCN(S(=O)(=O)c2cccc(C)c2)CC1	-75.5*
CC(C)C(=O)Nc1cccnc1-c1ccc2c(c1)OCCO2	-3.8
COc1cc2nccc(Oc3ccc(NC(=O)NC4CC4)c(Cl)c3)c2cc1C(N)=O	-43.2
O=S(=O)(Cc1ccccc1)N1CC2CN(Cc3cccc(Cl)c3)CC2C1 (centres undefined)	-21.0
CC1NC(=O)COC12CCN(C(=O)C1CCOCC1)CC2 (centres undefined)	46.9
Clc1ccc(C(Cn2ccnc2)OCc2c(Cl)cccc2Cl)c(Cl)c1 (centres undefined)	-69.7
COC(=O)c1c(NCc2cccc(OC)c2)c2cc(Cl)ccc2[nH]c1=O	-114.1*
CCc1ccc(CNC(=O)Cn2ncc3c(N4CCCCCC4)ncnc32)cc1	-91.6*
Cc1oc(-c2ccc(C(=O)NCc3cccc(F)c3)cc2)nc1CN1CCc2ccccc21	-42.9
COc1ccccc1C1(O)CCCN(CC(O)c2ccc(C)cc2)C1 (centres undefined)	-41.6
Cc1cccc(C(C(=O)NCc2cnc3c(C)cccn23)N(C)C)c1 (centres undefined)	4.4
COc1ccc(C2c3[nH]c4ccccc4c3CCN2C(=O)c2ccc(N(C)C)cc2)cc1 (centres undefined)	57.5
Cn1cc(C(CNC(=O)Nc2cccc(Br)c2)c2cccnc2)c2ccccc21 (centres undefined)	-58.8
Cc1ccc(S(=O)(=O)Nc2ccc3c(c2)CCC(=O)N3CC(C)C)cc1Cl	-93.1*
Cc1cc(C)n(C2CCN(Cc3nc4ccccc4n3C)CC2)n1	-6.8
CCO[C@H]1CN(S(=O)(=O)c2cccs2)[C@H]2COC[C@@H]12	7.8
Cc1ccc(NC(=O)c2nnn(Cc3nc(-c4ccc(Cl)cc4)oc3C)c2C)cc1F	75.9
